High-throughput results deposited in PubChem by several laboratories.
Rows were chosen to be rich in hits. Some 3.8% of all compounds tested hit in one or more screens of this group.
SUMO Mot1 rescue: inhibitors of SUMOylation pathway: yeast Mot1-301 growth rescue | S. cerevisiae Mot1-301 growth rescue, ATP luminescence, 38.5C; percent above DMSO median, 100 means doubled | growth rescue, % at 18.8 µM | 1% of 320,000 active | AID 2716;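 active means every valid replicate shows activation above 250% relative to neutral control wells; inactive means the rest, any valid replicate at or below 250%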;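 further: OY570 slx delta 5 strain wells were the positive control but not used for scaling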
H9c2 protect: protects H9c2 cardiomyocytes from peroxide injury; H2O2 injury protection, ATPLite, 2 h; protection from H2O2 cell death, % at 20 µM; 0.63% of 360,000 active;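 active means compounds giving at least 50% protection of heart cells from peroxide-induced death in the single-dose screen, raw or plate-pattern-corrected value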;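 further: 0% = DMSO wells with peroxide and 100% = DMSO wells without peroxide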
CR mimetic SO: caloric restriction mimetics inhibiting age-related superoxide in yeast. S. cerevisiae aged cells, superoxide DHE fluorescence; stronger effect = lower value. superoxide response (% of plate mean), % at 10 µM. 0.18% of 330,000 active. AID 2690;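 active means superoxide response under a set limit, about three screen SD below normal, cut at about 65% in these data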;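 further: yeast aged for seven days with compound at 30 °C before DHE staining; 100% = average MFI of all compound-treated wells on the plate with controls excluded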
MPTP block: permeability transition pore inhibition; isolated mouse mitochondria, Ca2+ swelling absorbance, 30 min; inhibition, % at 10 µM; 1.4% of 360,000 active; AID 602449;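 active means inhibition of 50% or more, scaled per plate between neutral and stimulator controls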;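 further: 0% = DMSO wells given calcium and 100% = 1 mM EGTA wells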
FAS-TE inh: FAS thioesterase (human) inhibition; 0.67% of 360,000 active; P49327; inhibition, % at 15 µM; recombinant FAS-TE, OMFH fluorogenic substrate, fluorescence endpoint;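 active means compounds whose normalised, plate-corrected inhibition of enzyme fluorescence in the single-dose primary screen is 50% or more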;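 further: 0% = DMSO with enzyme and 100% = substrate without enzyme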
aDG glyco act: increases alpha dystroglycan glycosylation | 0.22% of 360,000 active | Pro5-aDG cells, alpha-DG glycosylation AlphaScreen (IIH6); 0% Pro5, 100% B10-LARGE cell signal | AID 624168 | activation, % at 10 µM;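 active means activation of at least 8% versus controls, or a plate z-score of at least 8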;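 further: Pro5 are CHO cells carrying HIG-tagged alpha-DG that lacks glycosylation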
The depositor's hits bear a star; nt = not tested or not shown.

SMILES	SUMO Mot1 rescue	H9c2 protect	CR mimetic SO	MPTP block	FAS-TE inh	aDG glyco act
O=C(CN1C(=O)NC2(CCCCCCC2)C1=O)NC(=O)NCc1ccco1	337.2*	-0.2	104.0	-1.6	-1.6	-0.2
CCC(=O)c1ccc(OC(=O)Cc2ccc(OC)cc2)cc1	-14.7	3.5	88.0	-0.3	7.6	0.0
CC(C)(C)c1ccc(CNC(=O)c2ccc3c(c2)NC(=O)CO3)cc1	331.4*	-5.5	95.8	-5.1	45.3	0.0
CC1CCN(c2ccc3nnc(CCC(=O)N4CCCCC4)n3n2)CC1	56.1	5.8	82.0	0.2	0.0	0.2
COc1cc(OC)c(NC(=O)CCNS(=O)(=O)c2ccc3c(c2)CC(C)N3C(C)=O)cc1Cl (configuration not stated)	4.4	-3.0	81.9	-3.3	1.7	-0.3
Cc1c(C(=O)N2CCCC2)c(S(=O)(=O)Nc2ccccc2)c(C)n1C	-2.3	-1.7	81.1	-1.0	-3.6	-0.4
COC(=O)c1ccc2nc(-c3ccccc3)c(Cc3ccsc3)n2c1	nt	4.0	nt	-1.3	-7.8	0.5
COc1cc(C(=O)NCCCNc2nc3cc(C)cc(C)c3cc2C#N)cc(OC)c1OC	-20.6	81.3*	108.2	0.3	0.0	0.0
c1ccc(-c2nc(-n3ccnc3)nc(-n3ccnc3)n2)cc1	-19.9	74.4*	93.5	1.5	-0.8	-0.1
O=C(NC1CCN(Cc2ccc(Cl)cc2)CC1)c1cn(-c2ccccc2)nc1-c1cccnc1	-8.1	0.2	93.0	1.2	-0.3	1.7
Cc1cccc(C(C)C)c1NS(=O)(=O)c1cn(C)nc1C	-7.4	-1.6	99.1	-1.4	-2.0	-0.3
C[C@@H](NC(=O)/C(C#N)=C/c1ccc(O)c(O)c1)c1ccccc1	7.8	61.7*	107.1	-1.7	-1.1	-0.3
ClC(CCN1CCN(Cc2ccccc2)CC1)c1ccccc1 (configuration not stated)	20.4	6.6	108.3	1.2	1.0	0.1
COc1ccccc1CC(=O)N1CCN(c2cccc(Cl)c2)CC1	-8.2	-5.1	96.8	-0.6	3.3	0.3
CC(C)c1cc2c(c(O)c1O)[C@@]13CCCC(C)(C)C1CC2OC3=O (some centres not stated)	-4.0	2.3	82.2	6.7	5.3	-0.3
CCCCCC(=O)N1C[C@@H](n2cc(COC(=O)c3ccccc3)nn2)[C@H](O)C[C@@H]1c1ccccc1	nt	0.7	nt	-0.5	-0.9	0.1
CN(C)C(=O)c1ccc(-c2n[nH]c(=O)c3ccccc23)cc1	nt	62.5*	113.6	-1.9	-6.6	0.0
CC(C)C(=O)NC(=S)Nc1ccccc1N1CCN(C(=O)c2ccc(Cl)cc2)CC1	-12.8	51.9*	91.9	0.6	21.6	-0.1
CCN1C(=O)[C@H]2[C@@H](c3ccc(-c4ccc(OC)cc4)cc3)N3CCC[C@@]3(C(=O)OC)[C@H]2C1=O	-5.2	-1.4	111.1	-1.7	16.1	-0.1
Cc1cc(C)c(S(=O)(=O)Nc2ccccc2)c(C)c1	nt	-4.5	nt	-1.2	0.2	0.7
COc1ccc(S(=O)(=O)N2CCCCCC2)cc1NC(=O)c1ccccc1	309.3*	-4.7	98.8	-1.4	1.7	-0.2
Cc1ccc2occ(C(c3nnnn3C3CCCC3)N3CCN(C(=O)c4ccco4)CC3)c(=O)c2c1 (configuration not stated)	-12.2	51.7*	85.7	0.4	5.2	-0.1
COc1ccc(CSc2nc3ccccc3c(=O)[nH]2)cc1F	121.2	53.2*	106.5	0.4	1.2	-0.2
CCOC(=O)c1c(NC(=O)CNCC(O)CO)sc(C)c1C (configuration not stated)	295.0*	-1.6	115.0	-0.3	0.4	0.6
O=c1c2ccccc2n(CC(O)CN2CCCCC2)c2ccccc12 (configuration not stated)	-8.5	7.0	102.2	1.8	-4.3	0.1
CC(C)(C)OC(=O)NCCCCCNC(=O)c1[nH]cnc1C(=O)Nc1cc(Br)ccc1F	nt	63.9*	nt	-2.1	18.5	0.8
O=C(NCCCN1CCOCC1)C(=O)NCC1OCCN1S(=O)(=O)c1ccc(Cl)cc1 (configuration not stated)	nt	2.1	nt	-0.2	-11.5	-0.1
